Consider 30 compounds from PubChem BioAssay.

In this experiment the test system is Noggin (protein binding on small-molecule microarray). Briefly: Noggin binders on small-molecule microarray, primary screen, biochemical, 635/667 nm fluorescence (AID 1095).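 Note: score merges 667 nm feature fluorescence with signal to noise over triplicate slides.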 Conditions: 635 nm fluorescence, higher = more signal.
`O=C1CCCC(C2=CCCCC2=O)C1` (stereo not given) displayed a composite z-score of 0.546.

For `Cn1c(=O)n2n(c1=O)[C@H]1[C@H](O)[C@@H]3O[C@@H]3C(=NOCc3ccccc3)[C@H]1CC2`, the composite z-score is -0.173.

`CO[C@H](C1CCCCC1)[C@H](C)C=CCC(=O)OCCCc1ccccc1` yielded a composite z-score of -0.0107.

The compound `COC(=O)[C@H](C)NC(=O)CCC1CC(OC(=O)NCc2ccc3c(c2)OCO3)CC2(CCCC(COC(=O)NCC(c3ccccc3)c3ccccc3)O2)O1` (stereo not given in full) yielded a composite z-score of 1.5.

`O=c1n(-c2ccccc2)c(=O)n2n1CC[C@@H]1C(=NOCc3ccccc3)[C@H]3O[C@H]3[C@@H](O)[C@@H]12` registered a composite z-score of -0.131.

For `COC(=O)[C@H]1[C@@H](O)[C@@]2(O)c3ccccc3O[C@@]2(c2ccccc2)[C@@H]1c1ccccc1`, the composite z-score is -0.169.

`COC(=O)CC=C[C@@H](C)[C@@H](C=NOC(C)CN1CCCc2nc(C)c(C)cc21)OC` (stereo not given in full) displayed a composite z-score of 0.541.

`COC(=O)[C@H](C)NC(=O)CCC1CC(OC(=O)NCCc2ccc(F)cc2)CC2(CCCC(COC(=O)NCc3cccc(C(F)(F)F)c3)O2)O1` (stereo not given in full) showed a composite z-score of 1.01.

In turn, `Cc1ccc(S(=O)(=O)N[C@H]2COC(=O)CC=C[C@H](C)[C@@H](NS(=O)(=O)c3ccc(C)cc3)COC(=O)CC=C[C@@H]2C)cc1` had a composite z-score of 0.601.

As for `CON=C1[C@H]2CCn3c(=O)n(-c4ccccc4)c(=O)n3[C@H]2[C@H](O)[C@@H]2O[C@H]12`, the composite z-score is 1.02.

As for `C#CCCCON=C1C[C@@H](O)[C@@H](O)[C@@H]2[C@@H]3C(=O)N(C(C)(C)C)C(=O)[C@@H]3CC[C@@H]12`, the composite z-score is -1.11.

On to `CO[C@H]1COC(=O)CC=C[C@@H](C)[C@H](NS(=O)(=O)c2ccc(C)cc2)COC(=O)CCC[C@@H]1C`, for which the composite z-score turned out to be 0.676.

For the compound `COc1ccc(COC(=O)NN=C2C[C@@H](O)[C@@H](O)[C@@H]3[C@@H]4C(=O)N(c5ccc(F)cc5F)C(=O)[C@@H]4CC[C@H]23)cc1`, the composite z-score was -0.186.

For `COc1ccc(O[C@H]2C=C[C@@H](c3ccccc3)O[C@@H]2COC(=O)CCC(C)=NOC[C@@H](O)[C@H]2O[C@@H]3OC(C)(C)O[C@@H]3[C@H]2O)cc1`, the composite z-score is 1.41.

`CO[C@H]1COC(=O)CC=C[C@H](C)[C@@H](OC)COC(=O)[C@H](C)COC(=O)CC=C[C@@H]1C` had a composite z-score of 1.76.

Compound `CCOC(=O)C1=NO[C@]2(C=C(Br)C3(OCCCO3)[C@H]3O[C@H]32)C1` had a composite z-score of -0.519.

Compound `Cc1cc2c(nc1C)CCCCN2CC(C)ON=C1[C@H]2CCn3c(=O)n(-c4ccccc4)c(=O)n3[C@H]2[C@H](O)[C@@H]2O[C@H]12` (stereo not given in full) had a composite z-score of 0.439.

Take `COc1ccc(O[C@H]2C=C[C@@H](c3ccccc3)O[C@@H]2COC(=O)CCC(C)=NO[C@@H]2O[C@H](COC(C)=O)[C@@H](OC(C)=O)[C@H](OC(C)=O)[C@H]2OC(C)=O)cc1`: the composite z-score was found to be 0.749.

Compound `Cc1cc2c(c(=O)o1)[C@@H](O)[C@H]1O[C@H]1C2=O` displayed a composite z-score of 0.887.

Compound `CCOC(=O)CCN1C(=O)[C@H]2[C@H]3[C@H](O)[C@H](O)CC(=NNC(=O)OCc4ccccc4)[C@@H]3CC[C@H]2C1=O` showed a composite z-score of 0.713.

In the case of `O=C1[C@H]2[C@H]3[C@H](O)[C@H](O)CC(=NOC[C@@H](O)COCc4ccco4)[C@@H]3CC[C@H]2C(=O)N1C[C@@H]1CCCO1`, the composite z-score turned out to be 0.997.

As for `CC(C)CON=C1C[C@@H](O)[C@@H](O)[C@@H]2[C@@H]3C(=O)N(C[C@@H]4CCCO4)C(=O)[C@@H]3CC[C@@H]12`, the composite z-score is 0.262.

`CON=Cc1ccc(C(=O)N2[C@H](c3ccc(C)cc3)[C@@H](C)CC[C@H]2C(=O)OC)cc1` displayed a composite z-score of 0.292.

Take `C[C@@H](c1ccccc1)N1C(=O)[C@H]2[C@H]3[C@H](O)[C@H](O)CC(=O)[C@H]3CC[C@H]2C1=O`: the composite z-score was 0.482.

`CC(C)CON=C1C[C@@H](O)[C@@H](O)[C@@H]2[C@@H]3C(=O)N(Cc4ccc5c(c4)OCO5)C(=O)[C@@H]3CC[C@H]12` returned a composite z-score of 1.38.

`CCN1C(=O)[C@H]2[C@H]3[C@H](O)[C@H](O)CC(=NOCC(C)C)[C@@H]3CC[C@H]2C1=O` gave a composite z-score of 1.11.

On to `CC(C)=NO[C@H](C)c1cn([C@H](CO)Cc2ccccc2)nn1`, for which the composite z-score was -0.0003.

In turn, `CCCNC(=O)OC[C@H]1O[C@H](c2ccccc2)C=C[C@@H]1Oc1ccc(OC)cc1` displayed a composite z-score of -0.234.

For the compound `C[C@@H]1CC[C@H]2C(=O)O[C@@H](Cc3ccccc3)CN2[C@H]1c1ccc(Br)cc1`, the composite z-score was determined as 0.31.

Turning to `COc1ccc(O[C@H]2C=C[C@@H](c3ccccc3)O[C@@H]2CON=C(C)CCC(=O)OC[C@H]2O[C@H](c3ccccc3)C=C[C@@H]2Oc2ccc(OC)cc2)cc1`, the composite z-score is -0.769.
